# Assay outcomes deposited in PubChem by Broad Institute.
# Only some compounds are listed: those with a hit (about 1.2% of all), similar ones and a draw of the others.
# Glyco luc inh – N-linked glycosylation inhibition; actives 0.23% (n = 360,000); reporter increase, % at 12.5 µM; D54 ERlucT glycosylation luciferase reporter, 24 h; percent of 100 nM tunicamycin response;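 active = mean luciferase reporter signal, scaled so untreated is 0 and the glycosylation-blocking control 100, at or above a set limit in every replicate; inconclusive = mean reaches the limit but not every replicate does; inactive = mean below the limit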;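 also: luciferase carries N-glycosylation sites so blocking glycosylation raises the light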
# RAD54 inh – RAD54 (human) branch migration inhibition; actives 0.14% (n = 360,000); RAD54 Holliday junction branch migration, FAM/BHQ fluorescence; inhibition, % at 10.4 µM; Q92698;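 active = mean normalized replicate activity at least 40 and at least half of replicates scoring 40 or more; inconclusive = only one of the two criteria met; inactive = mean below 40 and under half of replicates reaching 40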;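 also: inhibitors cause a drop in the FAM fluorescence signal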
# MLL AF4-AF9 inh – inhibitors of human MLL-AF4/AF9 interaction; P42568; AlphaScreen, biotin-AF4 peptide binding to FLAG-AF9; inhibition, % at 10 µM; actives 0.47% (n = 350,000);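 active = every replicate reaching a set inhibition limit, whatever the replicate mean, cut at about 25% in these data; inconclusive = mean inhibition reaches that limit but some replicates miss it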
# Casp6 inh – inhibitors of human caspase-6; P55212; purified caspase-6, Z-VEID-R110 cleavage fluorescence; inhibition, % at 12.5 µM; actives 0.53% (n = 350,000);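 active = mean inhibition across replicates at least about 35%, with every replicate also reaching that limit, limit read from the data; inconclusive = only one of the two criteria met; inactive = neither criterion met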
# Target sequence (P55212 24-179 limits assumed): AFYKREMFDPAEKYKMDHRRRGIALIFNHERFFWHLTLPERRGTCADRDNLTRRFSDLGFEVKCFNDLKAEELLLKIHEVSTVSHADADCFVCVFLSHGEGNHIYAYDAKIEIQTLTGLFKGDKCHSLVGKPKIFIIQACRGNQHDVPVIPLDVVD
# Target sequence (P55212 194-293 limits assumed): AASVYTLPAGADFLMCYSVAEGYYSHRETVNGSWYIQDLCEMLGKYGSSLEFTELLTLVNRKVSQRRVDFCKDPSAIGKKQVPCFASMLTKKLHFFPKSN
# RAD52 inh – RAD52 (human) annealing inhibition | actives 0.46% (n = 360,000) | recombinant RAD52 DNA annealing, FRET fluorescence | inhibition, % at 18.7 µM;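 active = every replicate showing at least 50% inhibition; inconclusive = mean inhibition at least 50% but not in every replicate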
# A number is an active result; n = inactive; u = inconclusive; x = no result given; ! = a repeat was not active.
SMILES,Glyco luc inh,RAD54 inh,MLL AF4-AF9 inh,Casp6 inh,RAD52 inh
c1coc(CSSCc2ccco2)c1,n,n,n,82,n
NS(=O)(=O)c1ccc(N=Nc2ccc(=O)[nH]c2O)cc1,n,x,n,70.5,n
Cc1cc(C)nc(SCC(=O)Nc2ccccc2[N+](=O)[O-])n1,n,n,x,x,x
Cc1ccc(S(=O)(=O)NC[C@@H]2CC[C@H]3[C@H](CN3Cc3ccccc3C(=O)O)O2)cc1,x,x,n,n,n
CCN1CCN(Cc2ccc(NC(=O)c3cc(NC(=O)N4CCNC4=O)cc(OC)c3)cc2C(F)(F)F)CC1,n,n,n,n,n
OC(c1ccc(F)cc1)c1ncc(-c2ccccc2F)[nH]1 (centres undefined),n,n,n,39,n
C=CC(=O)Nc1cccc(Oc2ccnc(Nc3ccc(N4CCN(C)CC4)cc3)n2)c1,n,u,70,n,93
C[C@H]1CN([C@@H](C)CO)S(=O)(=O)c2ccc(C#Cc3ccccc3)cc2O[C@@H]1CN(C)C(=O)CN(C)C,x,n,n,n,n
C[C@@H]1CN([C@H](C)CO)C(=O)c2cc(NC(=O)Nc3ccc4c(c3)OCO4)ccc2O[C@@H](C)CCCCO[C@@H]1CN(C)C(=O)NC1CCCCC1,x,n,n,n,n
O=C(Nc1cc(F)ccc1F)N1CCCCN2[C@H](C1)[C@H](c1ccc(C3=CCCCC3)cc1)[C@@H]2CO,x,n,n,n,n
NS(=O)(=O)c1ccc(N=Nc2ccc(O)c3ncccc23)cc1,n,x,n,50.5,n
O=C(COC(=O)Cc1cccc(C(F)(F)F)c1)NCc1ccco1,n,n,n,58.2,n
O=C(NNC(=O)c1ccccc1Br)c1ccc2nc[nH]c2c1,n,n,n,47,n
CC1CCc2[nH]c3ccc(C(=O)O)cc3c2C1 (centres undefined),n,n,n,48,n
C=CCN=c1scc(-c2ccccc2)n1/N=C/c1ccccn1,n,n,28,n,n
CN1c2ccc(-c3ccc(C#N)cc3)cc2[C@@H]2[C@@H](CCN2C(=O)CC2CC2)[C@H]1CO,x,n,n,n,n
O=[N+]([O-])c1ccc2nc(-c3ccccc3[N+](=O)[O-])[nH]c2c1,n,x,n,38.4,n
c1ncc(-c2ccc(C3[C@@H]4CN(Cc5ccc6c(c5)OCO6)C[C@H]3N4)cc2)cn1 (some centres undefined),x,x,n,n,51
CCC(=O)N1[C@H](CO)[C@@H](c2ccc(-c3ccccc3)cc2)[C@@H]1CN(C)C(C)=O,x,n,x,x,x
COc1ccccc1NC(=O)N1CCCCN2[C@H](CO)[C@H](c3ccc(-c4ccccc4)cc3)[C@H]2C1,x,n,n,n,52
CCN1CCN(C(=O)c2ccc3c(c2)N(Cc2ccccc2)C(=O)c2ccccc2S3=O)CC1 (centres undefined),n,n,49,n,n
COc1ccc2c3c(n(C)c2c1)[C@H](CO)N(CC1CC1)CC31CN(C(=O)Nc2ccccc2)C1,x,x,x,x,n
C[C@@H]1CN([C@H](C)CO)C(=O)c2cc(NC(=O)Nc3ccccc3)ccc2O[C@@H]1CN(C)C(=O)Nc1cccc2ccccc12,x,n,n,n,n
CO[C@H]1CN(C)C(=O)c2cc(NS(C)(=O)=O)ccc2OC[C@@H](C)N(CC2CCOCC2)C[C@@H]1C,x,n,n,n,n
CC(=O)Nc1ccc(S(=O)(=O)Nc2nc3ccccc3nc2Nc2ccc(C(=O)O)c(O)c2)cc1,n,n,n,72.7,n
SMILES,Glyco luc inh,RAD54 inh,MLL AF4-AF9 inh,Casp6 inh,RAD52 inh
Cc1csc(N=Nc2ccc(N(C)C)cc2)[n+]1[O-],n,x,51.7,n,n
O=C(C[C@H]1CC[C@@H](NS(=O)(=O)c2ccc(F)cc2)[C@H](CO)O1)NCCN1CCCCC1,x,n,n,n,n
C[C@H]1CN([C@@H](C)CO)C(=O)c2cc(NS(=O)(=O)c3ccc(F)cc3)ccc2O[C@@H]1CN(C)Cc1ccc(Cl)c(Cl)c1,x,n,n,n,n
C=CC(=O)Nc1cccc(N(C)c2ccnc(Nc3ccc(N4CCN(C)CC4)cc3)n2)c1,n,82,x,x,x
CC(C)CC1NC(=O)N(Cc2cc(=O)n3ccsc3n2)C1=O (centres undefined),n,x,n,n,n
C[C@H]1CCCCO[C@@H](CN(C)C(=O)c2ccccc2)[C@@H](C)CN([C@@H](C)CO)C(=O)c2cc(NC(=O)c3ccncc3)ccc2O1,x,n,n,n,n
C[C@@H]1CCCCO[C@H](CN(C)Cc2ccccc2)[C@H](C)CN([C@@H](C)CO)C(=O)c2cc(NC(=O)Nc3ccc(F)cc3)ccc2O1,x,n,n,n,53.2
Oc1c(C(Nc2cccc(C(F)(F)F)c2)c2cccnc2)ccc2cccnc12 (centres undefined),n,x,x,x,x
CO[C@H]1CN(C)C(=O)c2ccc(NC(C)=O)cc2OC[C@H](C)N(C(=O)C2CCCCC2)C[C@@H]1C,x,n,n,n,n
C[C@@H]1CCCCO[C@H](CN(C)S(=O)(=O)c2cn(C)cn2)[C@@H](C)CN([C@@H](C)CO)C(=O)c2cc(NC(=O)NC3CCCCC3)ccc2O1,x,n,n,n,n
CN(C)Cc1c(O)ccc2ccccc12,n,x,31,n,n
Cc1cc(C)cc(N(CC(=O)N2CCCCCC2)S(C)(=O)=O)c1,n,n,n,36,n
CC(=O)N(C)C[C@H]1Oc2cc(Br)ccc2S(=O)(=O)N([C@H](C)CO)C[C@H]1C,x,n,n,n,n
O=C(Nc1ccc(F)cc1)N1[C@@H]2CNC[C@H]1C2c1ccc(-c2ccccc2)cc1 (some centres undefined),x,x,n,n,55!
CC1CN(C(=O)c2cc(-c3ccncc3)nc3ccccc23)CC(C)O1 (centres undefined),45,n,n,n,n
Cc1cc(=O)n2c3c(c4c(cc13)c(CN(C)C)cc(=O)n4C)OC2,31,x,n,99,n
O=C(Nc1ccc(Cl)cc1)N1[C@@H]2CNC[C@H]1C2c1ccc(/C=C/c2ccccc2)cc1 (some centres undefined),x,x,n,n,67!
OC(CNC1CCCCCC1)COc1cccc2ccccc12 (centres undefined),n,n,n,n,n
CC(=O)OCC1=C(C(=O)O)N2C(=O)C(NC(=O)COc3ccc(F)cc3)C2SC1 (centres undefined),n,n,n,n,n
COc1ccc(-c2ccc3c(c2)[C@H]2[C@H](CCN2C(=O)NC2CCCC2)[C@H](CO)N3C)cc1,x,x,26,n,n
CCOC(=O)C(=Cc1ccc(N(C)C)cc1)C(=O)c1ccccc1,n,x,n,n,n
CCOc1ccccc1N1CCN(C2=C(NS(=O)(=O)c3cccs3)C(=O)c3ccccc3C2=O)CC1,n,n,x,x,x
COc1ccccc1CNC(=O)C[C@@H]1CC[C@H]2[C@@H](COC[C@@H](O)CN2Cc2cccc(-c3ccncc3)c2)O1,x,n,n,n,n
COc1ccccc1NC(=O)N1CCCCN2[C@@H](CO)[C@H](c3ccc(-c4ccccc4)cc3)[C@@H]2C1,x,n,n,n,67
COc1cc(C=c2c3ccccc3n3c2cc(-c2ccccc2)[n+]3C)cc(OC)c1OC,n,x,29,96,n
Cc1[nH][nH]c(=O)c1C(c1ccc(-c2ccc(Cl)c(Cl)c2)o1)c1c(C)[nH][nH]c1=O,46.5,n,x,x,x
